Experiment [1] can be described thus: ATG_GLI_CIS: Attagene CIS-FACTORIAL HepG2 Assay for human Zinc Finger Protein GLI1 (AID 2282945). The note with it: HepG2, Attagene cis-factorial reporter mRNA, GLI element; actives raise or lower the signal. In outline: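 Bidirectional curve fits relative to DMSO, using reporter mRNA levels from RT-PCR plus capillary electrophoresis. Cells were HepG2 transiently carrying cis-regulated reporter constructs, harvested 24 h after dosing.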

The target of experiment [2] is Bile acid receptor (Homo sapiens) (UniProt Q96RI1). The experiment is described as follows: ATG_IR1_CIS: Attagene CIS-FACTORIAL HepG2 Assay for human Nuclear Receptor Subfamily 1 Group H Member 4 (NR1H4), IR1 submotif (AID 2282946). The note with it: IR1 reporter transcription, actives raise or lower the signal. In outline:
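HepG2 cells transiently transfected with multiplexed cis-element reporter units read endogenous transcription factor activity. After 24 h compound exposure, reporter mRNA was quantified by RT-PCR, fluorescent labelling, HpaI digestion and capillary electrophoresis; bidirectional fitting versus DMSO baseline.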

The nature of experiment [3]: ATG_GRE_CIS: Attagene CIS-FACTORIAL HepG2 Assay for human Glucocorticoid Response Elements (GRE) (AID 2282947). The note with it: HepG2 GRE cis-reporter, Attagene multiplex mRNA; actives raise or lower the signal. An outline of the steps:
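Reporter transcripts read by RT-PCR with capillary electrophoresis fluorescence after a 24 h chemical exposure of HepG2 cells transiently transfected with multiple cis-element reporter units. Gain or loss fitted against DMSO.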

Experiment [4] in a line: ATG_ISRE_CIS: Attagene CIS-FACTORIAL HepG2 Assay for human Interferon Regulatory Factor 1 (IRF1) binding to an Interferon-Stimulated Response Element (ISRE) (AID 2282948). The following applies: HepG2 ISRE cis-reporter (Attagene), mRNA transcription readout; actives raise or lower the signal. In outline:
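Endogenous transcription factor activity read as reporter transcript abundance via RT-PCR and capillary electrophoresis. HepG2 cells transiently transfected, 24 h chemical exposure. Gain or loss fitted against DMSO baseline.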

A short description of experiment [5]: ATG_M_32_CIS: Attagene CIS-FACTORIAL HepG2 Assay for M32 Transcription Factor (Internal Marker) (AID 2282949).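 Also: background control marker of the multiplexed CIS panel rather than a real target.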 The note with it: HepG2 Attagene cis-factorial M32 reporter, mRNA; actives raise or lower the signal. In outline:
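HepG2 human liver cells transiently transfected with cis-promoter-driven multiple reporter transcription units, dosed 24 h. Reporter mRNA quantified by RT-PCR, FAM-labelled primer extension, HpaI digest and capillary electrophoresis; bidirectional fit versus DMSO baseline.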

The nature of experiment [6]: ATG_M_06_CIS: Attagene CIS-FACTORIAL HepG2 Assay for M06 Transcription Factor (Internal Marker) (AID 2282950). The note with it: HepG2 Attagene CIS-FACTORIAL M06 internal marker reporter; actives raise or lower the signal. In outline:
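Measured 24 h post-dosing in transiently transfected HepG2 cells, this internal-marker endpoint reports reporter mRNA via RT-PCR with fluorescent primer extension and capillary electrophoresis. DMSO served as negative control and baseline for bidirectional fitting.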

For experiment [7], the target named is Hypoxia-inducible factor 1-alpha (Homo sapiens) (UniProt Q16665). The experiment is described as follows: ATG_HIF1a_CIS: Attagene CIS-FACTORIAL HepG2 Assay for human Hypoxia Inducible Factor 1 (HIF1A) (AID 2282951). The following applies: HepG2 Attagene cis-factorial HIF1a reporter transcription; actives raise or lower the signal. An outline of the steps: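 Dosed 24 h, transfected HepG2 cells yielded total RNA whose reporter transcripts were RT-PCR-amplified and sized by capillary electrophoresis using fluorescent labelling; DMSO defined baseline, with gain and loss of signal both fitted.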

In experiment [8] the target is Hepatocyte nuclear factor 6 (Homo sapiens) (UniProt Q9UBC0). The experiment is described as follows: ATG_HNF6_CIS: Attagene CIS-FACTORIAL HepG2 Assay for human Hepatocyte Nuclear Factor 6 (HNF6) (AID 2282952). The following applies: HepG2 Attagene cis-factorial HNF6 reporter transcription; actives raise or lower the signal. An outline of the steps:
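Endogenous transcription factor activity in human HepG2 liver cells was captured through cis-regulated reporter constructs. After 24 h treatment, reporter mRNA was measured by RT-PCR with capillary electrophoresis, and activity was fitted in both directions relative to DMSO.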

In experiment [9] the target is Heat shock factor protein 1 (Homo sapiens) (UniProt Q00613). The experiment is described as follows: ATG_HSE_CIS: Attagene CIS-FACTORIAL HepG2 Assay for human Heat Shock Transcription Factor 1 (HSE) (AID 2282953). The note with it: HepG2 HSE cis-reporter, Attagene RNA transcription; actives raise or lower the signal. An outline of the steps: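 Reporter mRNA induction in HepG2 is measured 24 h after dosing, using transiently transfected multiplexed cis-regulated reporter units. Signal comes from capillary electrophoresis of labelled RT-PCR products, with DMSO as negative control.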

Experiment [10] is described as follows: ATG_MRE_CIS: Attagene CIS-FACTORIAL HepG2 Assay for human Metal Responsive Element (MRE) (AID 2282954). The note with it: HepG2 MRE cis-reporter transcription, Attagene multiplex; actives raise or lower the signal. An outline of the steps:
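Endogenous MRE-dependent transcription read as reporter mRNA in transiently transfected human HepG2 cells at 24 h. RNA reverse-transcribed, PCR-amplified, labelled and resolved by capillary electrophoresis; gain or loss relative to DMSO.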

Experiment [11] can be described thus: ATG_PBREM_CIS: Attagene CIS-FACTORIAL HepG2 Assay for human Phenobarbital-responsive Enhancer Module (PBREM) (AID 2282955). The following applies: HepG2 PBREM cis-reporter, Attagene multiplexed transcription; actives raise or lower the signal. An outline of the steps: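 Transfected liver-derived HepG2 cells exposed 24 h; PBREM reporter transcript quantified via RT-PCR and capillary electrophoresis, with activity in either direction referenced to DMSO.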

In experiment [12] the target is Paired box protein Pax-6 (Homo sapiens) (UniProt P26367). Put plainly: ATG_Pax6_CIS: Attagene CIS-FACTORIAL HepG2 Assay for human Paired Box 6 (PAX6) (AID 2282956). The following applies: HepG2 CIS-FACTORIAL PAX6 reporter transcription, RNA readout; actives raise or lower the signal. An outline of the steps:
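Read-out is reporter transcript level, measured by RT-PCR with fluorescent primer extension and capillary electrophoresis after 24 h dosing of transfected HepG2 cells. Activity in either direction fitted relative to DMSO control.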

A short description of experiment [13]: ATG_PXRE_CIS: Attagene CIS-FACTORIAL HepG2 Assay for human Pregnane X Receptor Element (PXRE) (AID 2282957). The following applies: HepG2 Attagene CIS-FACTORIAL PXRE reporter, mRNA; actives raise or lower the signal. An outline of the steps:
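Endogenous transcription factor activity in HepG2 was gauged through induction of reporter mRNA driven by a cis-regulating promoter element, sampled 24 h post-treatment. Activity was fitted in both directions against DMSO negative control.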

The nature of experiment [14]: ATG_PPRE_CIS: Attagene CIS-FACTORIAL HepG2 Assay for human Peroxisome Proliferator-activated Response Element (PPRE) (AID 2282958). The note with it: HepG2 PPRE cis-element reporter, Attagene transcription factor profiling; actives raise or lower the signal. An outline of the steps:
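Measured endpoint: PPRE-controlled reporter mRNA, detected by RT-PCR and capillary electrophoresis fluorescence, from transiently transfected HepG2 cells 24 h after dosing. Curves fitted in both directions using DMSO baseline.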

Experiment [15] can be described thus: ATG_RORE_CIS: Attagene CIS-FACTORIAL HepG2 Assay for human RAR-related Orphan Receptor Element (RORE) (AID 2282959). The following applies: HepG2 Attagene cis-factorial RORE reporter, mRNA; actives raise or lower the signal. In outline:
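Transiently transfected HepG2 reporter cells were treated 24 h. Reporter transcripts were detected by RT-PCR and capillary electrophoresis, with bidirectional fitting against DMSO.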

Experiment [16] is described as follows: ATG_Sox_CIS: Attagene CIS-FACTORIAL HepG2 Assay for human SRY-box transcription factor (SOX) (AID 2282960). The following applies: HepG2 Attagene cis-factorial SOX reporter, mRNA; actives raise or lower the signal. An outline of the steps: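 Gain- or loss-of-signal endpoint, fitted bidirectionally with DMSO as negative control. Based on reporter mRNA from transfected HepG2 cells harvested 24 h post-treatment and quantified via RT-PCR and capillary electrophoresis.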

Experiment [17] deals with Transcription factor Sp1 (Homo sapiens) (UniProt P08047). Put plainly: ATG_Sp1_CIS: Attagene CIS-FACTORIAL HepG2 Assay for human Specificity Protein 1 (Sp1) (AID 2282961). The note with it: HepG2 Sp1 cis-reporter transcription, actives raise or lower the signal. In outline:
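Endpoint reflects endogenous Sp1 transcriptional activity, not an exogenous fusion protein: HepG2 cells with transfected cis-regulated reporters, 24 h dosing, RT-PCR/capillary electrophoresis mRNA read-out, DMSO-normalised bidirectional fit.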

Experiment [18] can be described thus: ATG_SREBP_CIS: Attagene CIS-FACTORIAL HepG2 Assay for human Sterol Regulatory Element Binding (SREBP) (AID 2282962). The following applies: HepG2 Attagene cis-factorial SREBP reporter, mRNA; actives raise or lower the signal. An outline of the steps:
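Endogenous SREBP activity read as cis-element-driven reporter transcript in transiently transfected HepG2, 24 h post-dosing; quantified via RT-PCR plus capillary electrophoresis of fluorescent fragments. Gain or loss of signal fitted relative to DMSO baseline.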

In experiment [19] the target is Signal transducer and activator of transcription 3 (Homo sapiens) (UniProt P40763). The experiment is described as follows: ATG_STAT3_CIS: Attagene CIS-FACTORIAL HepG2 Assay for human Signal Transducer and Activator of Transcription 3 (STAT3) (AID 2282963). The note with it: HepG2, Attagene cis-factorial STAT3 reporter transcription; actives raise or lower the signal. An outline of the steps:
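Readout is reporter transcript quantified by RT-PCR and capillary electrophoresis, with 6-FAM primer extension and HpaI digestion. Total RNA is taken 24 h after dosing transiently transfected HepG2 carrying cis-regulated reporter units. Bidirectional fit against DMSO.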

A short description of experiment [20]: ATG_TA_CIS: Attagene CIS-FACTORIAL HepG2 Assay for human TA Basal Promoter (AID 2282964). The note with it: HepG2 Attagene CIS-factorial TA basal promoter reporter; actives raise or lower the signal. An outline of the steps: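 Cis-factorial format in HepG2: reporters report endogenous factors, not chimeric Gal4 fusions. After 24 h treatment, reporter transcripts were measured by RT-PCR-capillary electrophoresis fluorescence, analysed bidirectionally versus DMSO.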

Our source for the outcome and AC50 values is PubChem BioAssay (EPA / NIEHS).

A structure can be active in one record and inactive in another. The source made the active and inactive calls. The calls were made as follows: active = hit-call score of the fitted dose curve at least 0.9, where 1 is the maximum; inactive = score below 0.9.

Chain of Hepatocyte nuclear factor 6 (Homo sapiens) (Q9UBC0 whole entry, looked up): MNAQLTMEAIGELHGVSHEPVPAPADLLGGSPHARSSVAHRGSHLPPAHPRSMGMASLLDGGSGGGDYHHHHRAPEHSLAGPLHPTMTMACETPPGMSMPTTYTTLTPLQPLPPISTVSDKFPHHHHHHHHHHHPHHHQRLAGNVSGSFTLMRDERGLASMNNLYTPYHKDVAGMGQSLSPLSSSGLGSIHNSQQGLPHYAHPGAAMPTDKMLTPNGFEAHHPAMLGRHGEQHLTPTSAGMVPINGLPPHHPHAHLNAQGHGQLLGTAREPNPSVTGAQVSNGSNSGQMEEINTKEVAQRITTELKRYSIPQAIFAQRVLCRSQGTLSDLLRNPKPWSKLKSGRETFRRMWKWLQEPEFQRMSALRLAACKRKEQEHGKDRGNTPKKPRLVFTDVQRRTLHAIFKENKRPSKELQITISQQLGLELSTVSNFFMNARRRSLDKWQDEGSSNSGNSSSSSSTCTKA
Chain of Signal transducer and activator of transcription 3 (Homo sapiens) (P40763 whole entry, looked up): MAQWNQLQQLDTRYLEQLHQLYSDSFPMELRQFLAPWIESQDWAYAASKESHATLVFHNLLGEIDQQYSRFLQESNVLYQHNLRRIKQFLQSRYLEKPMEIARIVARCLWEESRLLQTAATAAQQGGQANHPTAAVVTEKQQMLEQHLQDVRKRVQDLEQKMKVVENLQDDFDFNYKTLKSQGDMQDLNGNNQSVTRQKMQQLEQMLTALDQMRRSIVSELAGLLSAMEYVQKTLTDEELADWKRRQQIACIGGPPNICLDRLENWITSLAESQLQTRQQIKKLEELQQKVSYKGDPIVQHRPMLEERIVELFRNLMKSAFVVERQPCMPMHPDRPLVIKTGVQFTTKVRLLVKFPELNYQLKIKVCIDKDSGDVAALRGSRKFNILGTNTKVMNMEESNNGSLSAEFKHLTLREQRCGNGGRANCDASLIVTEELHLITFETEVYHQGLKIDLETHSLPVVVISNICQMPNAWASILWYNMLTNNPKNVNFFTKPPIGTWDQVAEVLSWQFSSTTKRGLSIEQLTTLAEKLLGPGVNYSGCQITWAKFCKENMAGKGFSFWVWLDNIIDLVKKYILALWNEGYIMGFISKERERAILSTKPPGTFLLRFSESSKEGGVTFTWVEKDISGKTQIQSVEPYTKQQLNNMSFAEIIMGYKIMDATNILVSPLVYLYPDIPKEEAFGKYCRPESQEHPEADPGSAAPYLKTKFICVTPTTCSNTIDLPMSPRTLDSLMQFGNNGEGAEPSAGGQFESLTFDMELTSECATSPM
Chain of Transcription factor Sp1 (Homo sapiens) (P08047 whole entry, looked up, the tested form may be a part): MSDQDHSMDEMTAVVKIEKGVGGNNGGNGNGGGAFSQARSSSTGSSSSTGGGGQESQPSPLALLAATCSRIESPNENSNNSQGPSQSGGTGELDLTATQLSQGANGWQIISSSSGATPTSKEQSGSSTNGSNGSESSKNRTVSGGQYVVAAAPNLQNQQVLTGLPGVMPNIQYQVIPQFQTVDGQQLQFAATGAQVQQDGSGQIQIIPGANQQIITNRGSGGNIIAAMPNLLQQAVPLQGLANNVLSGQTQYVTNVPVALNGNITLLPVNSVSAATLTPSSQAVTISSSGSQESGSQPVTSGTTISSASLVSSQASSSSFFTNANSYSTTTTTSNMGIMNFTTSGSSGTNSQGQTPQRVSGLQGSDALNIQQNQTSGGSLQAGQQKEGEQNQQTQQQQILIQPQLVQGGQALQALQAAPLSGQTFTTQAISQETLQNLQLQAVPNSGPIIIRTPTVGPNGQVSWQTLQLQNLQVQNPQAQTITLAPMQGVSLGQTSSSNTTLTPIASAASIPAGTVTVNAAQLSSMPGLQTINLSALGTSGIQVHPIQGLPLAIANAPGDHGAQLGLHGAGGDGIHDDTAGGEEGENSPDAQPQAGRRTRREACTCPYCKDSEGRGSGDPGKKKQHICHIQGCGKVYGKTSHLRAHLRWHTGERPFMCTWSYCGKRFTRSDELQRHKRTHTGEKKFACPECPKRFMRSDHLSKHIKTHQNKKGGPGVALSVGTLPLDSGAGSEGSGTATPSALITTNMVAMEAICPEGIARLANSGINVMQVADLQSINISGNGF
Chain of Heat shock factor protein 1 (Homo sapiens) (Q00613 whole entry, looked up): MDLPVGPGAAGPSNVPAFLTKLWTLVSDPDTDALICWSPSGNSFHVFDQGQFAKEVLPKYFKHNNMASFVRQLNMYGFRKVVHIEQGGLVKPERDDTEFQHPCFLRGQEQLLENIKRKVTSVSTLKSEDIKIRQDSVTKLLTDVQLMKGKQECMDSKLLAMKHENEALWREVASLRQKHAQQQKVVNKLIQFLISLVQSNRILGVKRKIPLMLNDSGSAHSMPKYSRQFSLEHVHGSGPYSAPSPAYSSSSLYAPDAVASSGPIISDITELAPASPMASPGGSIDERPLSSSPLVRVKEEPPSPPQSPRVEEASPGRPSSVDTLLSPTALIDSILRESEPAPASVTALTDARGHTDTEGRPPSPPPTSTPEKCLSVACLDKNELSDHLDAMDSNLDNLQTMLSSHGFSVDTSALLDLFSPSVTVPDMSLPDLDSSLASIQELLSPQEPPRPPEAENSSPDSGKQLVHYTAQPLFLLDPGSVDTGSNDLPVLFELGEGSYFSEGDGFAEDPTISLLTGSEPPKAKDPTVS
Chain of Hypoxia-inducible factor 1-alpha (Homo sapiens) (Q16665 whole entry, looked up): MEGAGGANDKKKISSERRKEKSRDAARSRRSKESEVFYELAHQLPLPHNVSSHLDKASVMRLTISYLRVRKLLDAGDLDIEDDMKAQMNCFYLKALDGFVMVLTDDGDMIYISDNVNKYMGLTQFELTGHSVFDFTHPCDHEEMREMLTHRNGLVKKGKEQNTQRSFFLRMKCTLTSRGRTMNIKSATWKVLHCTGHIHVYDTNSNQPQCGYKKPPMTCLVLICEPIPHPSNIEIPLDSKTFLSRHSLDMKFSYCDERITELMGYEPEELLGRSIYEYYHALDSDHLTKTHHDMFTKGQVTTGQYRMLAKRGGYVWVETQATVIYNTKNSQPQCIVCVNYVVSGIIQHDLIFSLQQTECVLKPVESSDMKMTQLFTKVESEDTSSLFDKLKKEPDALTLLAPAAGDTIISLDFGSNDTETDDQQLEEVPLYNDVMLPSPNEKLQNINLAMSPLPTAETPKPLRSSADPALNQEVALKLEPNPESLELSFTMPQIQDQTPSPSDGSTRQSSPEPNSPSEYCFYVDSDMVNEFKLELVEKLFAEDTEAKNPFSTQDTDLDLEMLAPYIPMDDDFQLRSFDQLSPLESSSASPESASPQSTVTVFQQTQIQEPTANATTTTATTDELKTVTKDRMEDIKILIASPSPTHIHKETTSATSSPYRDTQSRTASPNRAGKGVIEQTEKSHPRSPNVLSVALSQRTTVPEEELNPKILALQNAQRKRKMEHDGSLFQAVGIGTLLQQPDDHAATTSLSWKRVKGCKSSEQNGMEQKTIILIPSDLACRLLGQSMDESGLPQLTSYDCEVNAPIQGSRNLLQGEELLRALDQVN
Chain of Paired box protein Pax-6 (Homo sapiens) (P26367 whole entry, looked up): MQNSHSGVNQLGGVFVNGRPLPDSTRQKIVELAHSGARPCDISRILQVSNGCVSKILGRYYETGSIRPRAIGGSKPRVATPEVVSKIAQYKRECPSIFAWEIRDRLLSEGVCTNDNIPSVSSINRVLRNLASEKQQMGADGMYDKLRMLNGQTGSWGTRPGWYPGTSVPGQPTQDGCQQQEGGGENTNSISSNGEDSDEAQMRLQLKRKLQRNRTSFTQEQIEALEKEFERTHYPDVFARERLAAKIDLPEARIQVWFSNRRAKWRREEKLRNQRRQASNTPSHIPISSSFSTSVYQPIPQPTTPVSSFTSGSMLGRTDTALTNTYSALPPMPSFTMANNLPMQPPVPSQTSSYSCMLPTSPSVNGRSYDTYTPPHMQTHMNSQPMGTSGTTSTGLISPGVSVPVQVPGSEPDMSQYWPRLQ
Chain of Bile acid receptor (Homo sapiens) (Q96RI1 whole entry, looked up): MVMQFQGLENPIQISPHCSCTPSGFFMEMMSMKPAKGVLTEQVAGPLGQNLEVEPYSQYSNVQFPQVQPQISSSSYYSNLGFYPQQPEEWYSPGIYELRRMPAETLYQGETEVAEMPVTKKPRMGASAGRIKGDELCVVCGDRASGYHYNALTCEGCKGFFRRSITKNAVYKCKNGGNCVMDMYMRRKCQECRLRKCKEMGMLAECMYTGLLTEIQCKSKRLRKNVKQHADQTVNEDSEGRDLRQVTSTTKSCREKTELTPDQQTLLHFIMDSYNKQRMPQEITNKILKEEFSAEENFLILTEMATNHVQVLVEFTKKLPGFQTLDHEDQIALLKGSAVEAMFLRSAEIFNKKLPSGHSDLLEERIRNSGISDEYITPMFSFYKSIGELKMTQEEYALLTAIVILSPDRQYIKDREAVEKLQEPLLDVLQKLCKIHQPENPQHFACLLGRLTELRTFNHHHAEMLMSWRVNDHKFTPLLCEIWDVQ

The term AC50 denotes the midpoint of the concentration-response curve, whichever way the signal moves. `O=C(c1ccc(O)cc1O)c1ccc(O)cc1O`: the outcome in [1], in experiment [2], in experiment [3], in [4], in experiment [5] and in experiment [6] was inactive. In addition, the molecule was called inactive in [7], in experiment [8], in experiment [10], in [11], in [12] and in experiment [13]. The molecule was classed as inactive in experiment [14], in experiment [15], in experiment [16], in experiment [17], in [18] and in experiment [19]. The outcome in [20] was inactive. Moreover, the AC50 is 100 µM (active) in experiment [4], 41.3 µM (active) [middle of 4 runs] in experiment [9] and 28.4 µM (active) in experiment [14].
As for `CCCN(CCC)C(=O)SCC`, the molecule was called inactive in experiment [1], in experiment [3], in experiment [4], in experiment [5], in [6] and in experiment [7]. Moreover, the outcome in [8], in experiment [9], in [10], in experiment [11], in [12] and in experiment [13] was inactive. Also, the outcome in experiment [15], in experiment [16], in experiment [17], in experiment [18], in experiment [19] and in experiment [20] was inactive.
As for `CCCCCCC(C)OC(=O)COc1nc(F)c(Cl)c(N)c1Cl` (stereo not given), the result in experiment [1], in experiment [4], in experiment [5], in [6], in [7] and in experiment [8] was inactive. For the same molecule, the outcome in [9], in [10], in [12], in experiment [13], in [15] and in experiment [16] was inactive. For the same molecule, the molecule was classed as inactive in experiment [17], in experiment [18], in [19] and in [20].
Take `O=C(O)C1(C(=O)Nc2ccc(Cl)cc2Cl)CC1`: the molecule was classed as inactive in experiment [1], in experiment [2], in experiment [4], in [5], in [6] and in experiment [7]. Further, the result in experiment [8], in experiment [9], in experiment [10], in experiment [11], in experiment [12] and in [15] was inactive. The molecule was classed as inactive in experiment [16], in experiment [17], in experiment [18], in experiment [19] and in [20]. In addition, the values for the AC50 in [13] and in [14] were 69.7 µM (active) and 13.7 µM (active), respectively.
Regarding `COC(=O)c1ccccc1S(=O)(=O)NC(=O)Nc1nc(OC(F)F)cc(OC(F)F)n1`, the molecule was classed as inactive in experiment [2], in [3], in [4], in [5], in experiment [6] and in experiment [7]. Further, the outcome in experiment [8], in experiment [9], in experiment [10], in experiment [11], in experiment [12] and in [14] was inactive. The call in experiment [15], in [16], in experiment [17], in experiment [18], in [19] and in experiment [20] was inactive. The AC50 in experiment [13] is 33.2 µM (active).
Consider `O=C(O)c1ccccc1`, for which the outcome in experiment [1], in experiment [4], in [5], in experiment [6], in experiment [7] and in experiment [8] was inactive. The call in experiment [10], in experiment [11], in [12], in experiment [13], in [15] and in [16] was inactive. For the same molecule, the molecule was classed as inactive in [17], in experiment [18], in [19] and in [20].
